{"source": "PubChem BioAssay (Tox21)", "note": "Records with an inconclusive call do not appear. A number with no mark means an inactive call. Calls come from the whole dose curve."}
{"assay": "qHTS assay to identify small molecule agonists of the AP-1 signaling pathway (AID 1159526); note: % is set by controls: 0 for no effect and ±100 for the full control effect", "conditions": "ME-180 AP-1-bla reporter, beta-lactamase FRET ratio, 5 h; series mostly up to 76.8 µM; activation: at the top concentration"}
{"compound": "CCC1CO1", "note": "(stereo not drawn)", "activation": "-2.96%"}
{"compound": "CCCCCCC(C)(C)C(=O)O", "activation": "-1.87%"}
{"compound": "C=C(C)C(=O)OCCCCCCCCCCCCC", "activation": "3.08%"}
{"compound": "CCCCCC#CC(=O)OC", "activation": "-12.9%"}
{"compound": "CNC(=O)c1cnn(-c2nc(N)c3ncn([C@@H]4O[C@H](CO)[C@@H](O)[C@H]4O)c3n2)c1", "activation": "0.13% [at 35.3 µM]"}
{"compound": "CCCCOc1ccc(OCCCN2CCOCC2)cc1", "activation": "10.1% [at 35.3 µM]"}
{"compound": "C1COC1", "activation": "-2.01%"}
{"compound": "CC(=O)NC1(c2cccc(F)c2)CCN(CC[C@@]2(c3ccc(Cl)c(Cl)c3)CN(c3ccccc3)C(=O)CO2)CC1", "activation": "-0.873%"}
